The supplement of paper PMC11732987, “Enantioselective OTUD7B fragment discovery through chemoproteomics screening and high-throughput optimisation” (Communications Chemistry, 2025)

Tests used:
Test in all cases: log2 ratio of Biotin-Ahx-Ub-VS probe labelling (fragment/DMSO); higher = less target engagement (more negative = stronger competition), active = hit call of the paper (q ≤ 0.05, log2 ratio ≤ -1)
Settings in all cases: compound concentration: 200 uM; treatment time: 3 h
USP42 = target: T1, USP42 (UniProt Q9H9J4)
T1 sequence (whole entry): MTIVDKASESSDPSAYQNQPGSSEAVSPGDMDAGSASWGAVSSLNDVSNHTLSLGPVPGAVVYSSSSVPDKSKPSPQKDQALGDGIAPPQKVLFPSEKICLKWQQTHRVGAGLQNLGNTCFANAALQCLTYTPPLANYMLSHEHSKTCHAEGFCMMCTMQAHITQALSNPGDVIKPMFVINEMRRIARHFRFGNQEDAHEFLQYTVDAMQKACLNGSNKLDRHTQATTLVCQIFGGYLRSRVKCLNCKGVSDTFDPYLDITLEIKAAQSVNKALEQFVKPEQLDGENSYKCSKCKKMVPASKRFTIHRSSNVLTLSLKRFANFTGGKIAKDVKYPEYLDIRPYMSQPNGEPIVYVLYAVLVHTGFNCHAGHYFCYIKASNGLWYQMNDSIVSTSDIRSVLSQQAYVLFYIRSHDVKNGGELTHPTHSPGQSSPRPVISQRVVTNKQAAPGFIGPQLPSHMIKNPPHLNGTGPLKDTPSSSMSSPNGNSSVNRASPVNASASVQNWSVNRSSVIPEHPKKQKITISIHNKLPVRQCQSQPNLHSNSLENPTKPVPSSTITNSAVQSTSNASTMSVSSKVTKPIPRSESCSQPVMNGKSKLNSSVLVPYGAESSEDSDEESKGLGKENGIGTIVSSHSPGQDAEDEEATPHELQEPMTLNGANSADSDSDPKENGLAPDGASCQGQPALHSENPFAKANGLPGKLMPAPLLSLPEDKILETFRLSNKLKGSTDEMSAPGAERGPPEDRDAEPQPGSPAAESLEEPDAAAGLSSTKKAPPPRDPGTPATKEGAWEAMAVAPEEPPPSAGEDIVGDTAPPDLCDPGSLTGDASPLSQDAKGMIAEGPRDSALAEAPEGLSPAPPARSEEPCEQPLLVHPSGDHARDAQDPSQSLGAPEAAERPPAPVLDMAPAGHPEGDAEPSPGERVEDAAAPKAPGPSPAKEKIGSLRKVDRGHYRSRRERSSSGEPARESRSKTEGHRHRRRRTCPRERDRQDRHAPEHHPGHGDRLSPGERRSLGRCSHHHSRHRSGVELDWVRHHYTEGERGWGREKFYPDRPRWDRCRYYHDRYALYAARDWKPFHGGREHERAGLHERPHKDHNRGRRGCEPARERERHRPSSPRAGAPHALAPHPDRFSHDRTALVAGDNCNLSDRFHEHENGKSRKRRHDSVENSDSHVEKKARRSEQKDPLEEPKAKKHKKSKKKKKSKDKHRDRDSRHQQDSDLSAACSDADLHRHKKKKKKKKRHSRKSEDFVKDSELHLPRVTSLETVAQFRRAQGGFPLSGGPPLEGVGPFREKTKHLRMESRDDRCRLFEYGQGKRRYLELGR
Method in brief: (§1)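 Labelled DUBs from HEK293T lysate were NeutrAvidin-enriched, digested with LysC and trypsin, and run by diaPASEF LC-MS/MS. Before that, each 495 µg sample in Tris/CHAPS/IGEPAL buffer with protease inhibitors was treated in triplicate with fragment at 200 µM or vehicle for 3 h, then with Biotin-Ahx-Ub-VS at 0.5 µM final for 1 h. Values are average log2 ratios of fragment over vehicle by unpaired t-test, based on global-median-normalised Spectronaut label-free quantities from proteins with ≥2 unique peptides.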

USP46 = USP46 (UniProt P62068)
USP46, sequence (P62068 whole entry): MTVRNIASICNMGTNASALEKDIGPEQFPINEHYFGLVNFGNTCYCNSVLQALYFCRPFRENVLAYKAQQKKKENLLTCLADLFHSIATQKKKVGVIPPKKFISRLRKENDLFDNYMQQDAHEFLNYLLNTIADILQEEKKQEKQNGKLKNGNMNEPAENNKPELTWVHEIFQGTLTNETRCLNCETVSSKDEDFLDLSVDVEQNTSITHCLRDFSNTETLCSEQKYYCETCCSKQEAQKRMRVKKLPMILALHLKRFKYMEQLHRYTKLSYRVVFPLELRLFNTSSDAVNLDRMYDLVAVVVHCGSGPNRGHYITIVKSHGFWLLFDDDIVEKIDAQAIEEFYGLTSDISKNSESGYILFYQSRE
Method in brief: as §1

USP47 = target: T2, USP47 (UniProt Q96K76)
T2 sequence (whole entry): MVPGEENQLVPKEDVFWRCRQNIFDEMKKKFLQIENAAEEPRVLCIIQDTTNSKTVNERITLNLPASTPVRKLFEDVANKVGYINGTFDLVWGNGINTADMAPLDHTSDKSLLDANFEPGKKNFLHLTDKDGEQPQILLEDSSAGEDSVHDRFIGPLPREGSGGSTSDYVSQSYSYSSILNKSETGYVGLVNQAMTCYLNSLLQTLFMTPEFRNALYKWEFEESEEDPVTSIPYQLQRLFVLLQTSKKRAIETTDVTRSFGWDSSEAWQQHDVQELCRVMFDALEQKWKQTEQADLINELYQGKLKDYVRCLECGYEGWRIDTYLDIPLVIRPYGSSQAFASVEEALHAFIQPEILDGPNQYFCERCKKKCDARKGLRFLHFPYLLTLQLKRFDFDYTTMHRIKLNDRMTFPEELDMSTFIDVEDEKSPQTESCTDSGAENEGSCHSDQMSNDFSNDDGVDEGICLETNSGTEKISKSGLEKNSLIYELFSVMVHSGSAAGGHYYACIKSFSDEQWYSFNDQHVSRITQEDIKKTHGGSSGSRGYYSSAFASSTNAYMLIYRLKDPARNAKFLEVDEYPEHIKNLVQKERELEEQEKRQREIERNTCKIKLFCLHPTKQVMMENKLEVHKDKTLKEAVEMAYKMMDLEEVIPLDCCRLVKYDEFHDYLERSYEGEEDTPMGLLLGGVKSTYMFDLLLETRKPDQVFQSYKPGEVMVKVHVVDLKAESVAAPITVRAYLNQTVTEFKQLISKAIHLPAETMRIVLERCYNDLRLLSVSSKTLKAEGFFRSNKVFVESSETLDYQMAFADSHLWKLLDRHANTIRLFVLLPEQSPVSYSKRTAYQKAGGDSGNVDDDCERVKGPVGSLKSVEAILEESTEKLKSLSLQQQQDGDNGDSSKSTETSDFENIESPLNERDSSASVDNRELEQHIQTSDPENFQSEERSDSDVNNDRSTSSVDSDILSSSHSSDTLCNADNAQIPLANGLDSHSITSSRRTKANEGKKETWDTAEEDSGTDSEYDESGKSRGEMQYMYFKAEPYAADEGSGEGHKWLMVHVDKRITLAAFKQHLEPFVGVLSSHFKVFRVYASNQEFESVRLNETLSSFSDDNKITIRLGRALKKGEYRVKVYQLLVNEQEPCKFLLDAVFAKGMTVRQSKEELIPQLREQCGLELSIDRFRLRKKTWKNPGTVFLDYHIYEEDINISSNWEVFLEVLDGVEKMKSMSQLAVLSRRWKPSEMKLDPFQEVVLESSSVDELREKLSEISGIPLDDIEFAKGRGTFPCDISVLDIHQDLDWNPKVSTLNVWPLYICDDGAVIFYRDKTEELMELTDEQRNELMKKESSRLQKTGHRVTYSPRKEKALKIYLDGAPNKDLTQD
Method in brief: as §1

USP48 = target: T3, USP48 (UniProt Q86UV5)
T3 sequence (whole entry): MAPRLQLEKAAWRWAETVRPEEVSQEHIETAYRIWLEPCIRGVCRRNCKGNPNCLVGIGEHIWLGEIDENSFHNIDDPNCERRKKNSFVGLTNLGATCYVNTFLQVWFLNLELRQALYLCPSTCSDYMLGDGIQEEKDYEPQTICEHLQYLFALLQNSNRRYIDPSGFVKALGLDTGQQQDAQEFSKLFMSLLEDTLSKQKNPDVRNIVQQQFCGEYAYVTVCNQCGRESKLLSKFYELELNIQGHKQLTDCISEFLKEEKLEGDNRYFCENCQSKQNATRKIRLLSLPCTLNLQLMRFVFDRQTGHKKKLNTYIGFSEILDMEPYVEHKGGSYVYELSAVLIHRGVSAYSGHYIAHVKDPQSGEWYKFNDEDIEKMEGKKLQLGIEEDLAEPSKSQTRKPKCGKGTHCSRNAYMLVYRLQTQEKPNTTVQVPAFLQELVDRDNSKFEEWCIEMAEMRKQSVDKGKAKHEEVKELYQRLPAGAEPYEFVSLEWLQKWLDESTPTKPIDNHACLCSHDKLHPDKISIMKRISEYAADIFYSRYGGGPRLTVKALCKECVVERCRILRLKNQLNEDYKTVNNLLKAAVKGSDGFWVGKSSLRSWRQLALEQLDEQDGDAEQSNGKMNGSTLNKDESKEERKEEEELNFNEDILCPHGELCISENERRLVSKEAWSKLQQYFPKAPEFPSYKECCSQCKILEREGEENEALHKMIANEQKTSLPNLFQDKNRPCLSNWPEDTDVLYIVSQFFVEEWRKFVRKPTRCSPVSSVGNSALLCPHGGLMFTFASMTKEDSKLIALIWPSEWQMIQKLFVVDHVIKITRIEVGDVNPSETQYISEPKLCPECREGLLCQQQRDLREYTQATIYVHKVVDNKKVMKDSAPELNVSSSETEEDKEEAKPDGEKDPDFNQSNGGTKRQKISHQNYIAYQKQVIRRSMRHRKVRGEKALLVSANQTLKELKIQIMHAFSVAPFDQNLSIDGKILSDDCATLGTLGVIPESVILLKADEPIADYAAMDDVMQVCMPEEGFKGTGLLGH
Method in brief: as §1

USP5 = target: T4, USP5 (UniProt P45974)
T4 sequence (whole entry): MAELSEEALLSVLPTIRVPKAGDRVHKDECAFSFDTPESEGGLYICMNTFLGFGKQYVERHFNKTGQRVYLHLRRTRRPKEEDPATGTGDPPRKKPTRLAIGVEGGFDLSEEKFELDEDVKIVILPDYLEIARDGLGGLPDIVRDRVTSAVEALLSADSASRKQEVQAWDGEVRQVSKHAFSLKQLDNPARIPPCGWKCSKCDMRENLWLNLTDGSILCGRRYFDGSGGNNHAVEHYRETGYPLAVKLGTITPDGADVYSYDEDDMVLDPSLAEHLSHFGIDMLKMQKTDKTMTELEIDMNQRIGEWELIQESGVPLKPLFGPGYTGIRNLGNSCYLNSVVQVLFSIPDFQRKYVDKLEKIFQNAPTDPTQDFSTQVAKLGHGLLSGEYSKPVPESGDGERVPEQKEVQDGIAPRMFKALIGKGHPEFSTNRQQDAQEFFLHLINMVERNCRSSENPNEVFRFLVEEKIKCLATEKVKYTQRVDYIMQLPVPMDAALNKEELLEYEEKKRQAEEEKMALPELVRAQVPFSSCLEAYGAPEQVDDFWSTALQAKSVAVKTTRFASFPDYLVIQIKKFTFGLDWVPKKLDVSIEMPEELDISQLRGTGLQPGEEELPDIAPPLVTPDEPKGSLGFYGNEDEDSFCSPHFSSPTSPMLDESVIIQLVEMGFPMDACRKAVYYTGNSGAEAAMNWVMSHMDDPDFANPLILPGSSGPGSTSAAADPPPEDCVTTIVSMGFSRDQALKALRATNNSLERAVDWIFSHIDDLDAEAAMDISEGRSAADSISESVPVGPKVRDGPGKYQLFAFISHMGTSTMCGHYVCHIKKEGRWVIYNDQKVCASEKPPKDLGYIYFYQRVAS
Method in brief: as §1

USP54 = USP54 (UniProt Q70EL1)
USP54, sequence (Q70EL1 whole entry): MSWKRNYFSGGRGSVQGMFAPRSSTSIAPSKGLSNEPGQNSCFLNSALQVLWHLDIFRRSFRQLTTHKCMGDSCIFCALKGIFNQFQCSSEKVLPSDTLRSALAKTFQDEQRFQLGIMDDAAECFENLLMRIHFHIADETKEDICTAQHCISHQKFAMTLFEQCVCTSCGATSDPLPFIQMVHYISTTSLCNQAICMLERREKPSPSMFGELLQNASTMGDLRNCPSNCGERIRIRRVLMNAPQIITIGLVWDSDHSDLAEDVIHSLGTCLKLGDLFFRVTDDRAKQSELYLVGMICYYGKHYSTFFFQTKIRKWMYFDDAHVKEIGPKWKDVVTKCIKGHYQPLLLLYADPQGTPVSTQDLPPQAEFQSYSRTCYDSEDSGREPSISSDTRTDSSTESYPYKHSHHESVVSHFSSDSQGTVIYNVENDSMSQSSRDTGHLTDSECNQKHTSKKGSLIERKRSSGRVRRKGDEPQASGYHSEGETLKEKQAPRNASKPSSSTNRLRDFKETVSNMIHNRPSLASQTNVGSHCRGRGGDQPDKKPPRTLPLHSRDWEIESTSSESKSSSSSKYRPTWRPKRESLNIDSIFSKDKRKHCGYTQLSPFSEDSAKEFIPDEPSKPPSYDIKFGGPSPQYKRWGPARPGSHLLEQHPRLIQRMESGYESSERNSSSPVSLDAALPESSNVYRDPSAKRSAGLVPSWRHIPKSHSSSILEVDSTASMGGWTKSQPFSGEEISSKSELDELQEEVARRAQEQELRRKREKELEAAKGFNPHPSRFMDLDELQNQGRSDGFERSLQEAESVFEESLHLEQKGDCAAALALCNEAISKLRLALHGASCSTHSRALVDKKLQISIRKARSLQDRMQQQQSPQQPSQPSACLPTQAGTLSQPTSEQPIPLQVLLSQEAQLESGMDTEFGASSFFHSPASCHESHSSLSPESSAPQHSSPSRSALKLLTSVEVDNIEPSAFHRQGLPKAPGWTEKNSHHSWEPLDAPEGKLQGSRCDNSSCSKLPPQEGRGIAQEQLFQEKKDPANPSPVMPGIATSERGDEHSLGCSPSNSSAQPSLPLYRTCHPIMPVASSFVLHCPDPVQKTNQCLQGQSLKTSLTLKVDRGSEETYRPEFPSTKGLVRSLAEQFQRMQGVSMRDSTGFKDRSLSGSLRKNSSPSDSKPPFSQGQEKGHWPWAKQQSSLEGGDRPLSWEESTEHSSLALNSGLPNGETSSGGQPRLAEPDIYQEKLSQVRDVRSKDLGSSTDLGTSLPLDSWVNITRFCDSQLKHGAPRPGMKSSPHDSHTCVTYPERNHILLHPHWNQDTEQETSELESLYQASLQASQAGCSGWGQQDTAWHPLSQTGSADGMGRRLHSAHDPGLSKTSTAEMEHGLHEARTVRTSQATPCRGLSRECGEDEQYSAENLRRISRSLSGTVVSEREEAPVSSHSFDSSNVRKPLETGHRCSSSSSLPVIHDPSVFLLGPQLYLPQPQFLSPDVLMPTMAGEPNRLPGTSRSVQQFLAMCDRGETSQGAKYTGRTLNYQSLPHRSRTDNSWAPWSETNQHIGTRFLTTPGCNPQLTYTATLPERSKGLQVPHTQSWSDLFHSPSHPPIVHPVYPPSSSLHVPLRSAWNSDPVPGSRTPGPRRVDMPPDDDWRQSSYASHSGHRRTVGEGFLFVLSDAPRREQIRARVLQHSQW
Method in brief: as §1

USP7 = USP7 (UniProt Q93009)
USP7, sequence (Q93009 whole entry, looked up): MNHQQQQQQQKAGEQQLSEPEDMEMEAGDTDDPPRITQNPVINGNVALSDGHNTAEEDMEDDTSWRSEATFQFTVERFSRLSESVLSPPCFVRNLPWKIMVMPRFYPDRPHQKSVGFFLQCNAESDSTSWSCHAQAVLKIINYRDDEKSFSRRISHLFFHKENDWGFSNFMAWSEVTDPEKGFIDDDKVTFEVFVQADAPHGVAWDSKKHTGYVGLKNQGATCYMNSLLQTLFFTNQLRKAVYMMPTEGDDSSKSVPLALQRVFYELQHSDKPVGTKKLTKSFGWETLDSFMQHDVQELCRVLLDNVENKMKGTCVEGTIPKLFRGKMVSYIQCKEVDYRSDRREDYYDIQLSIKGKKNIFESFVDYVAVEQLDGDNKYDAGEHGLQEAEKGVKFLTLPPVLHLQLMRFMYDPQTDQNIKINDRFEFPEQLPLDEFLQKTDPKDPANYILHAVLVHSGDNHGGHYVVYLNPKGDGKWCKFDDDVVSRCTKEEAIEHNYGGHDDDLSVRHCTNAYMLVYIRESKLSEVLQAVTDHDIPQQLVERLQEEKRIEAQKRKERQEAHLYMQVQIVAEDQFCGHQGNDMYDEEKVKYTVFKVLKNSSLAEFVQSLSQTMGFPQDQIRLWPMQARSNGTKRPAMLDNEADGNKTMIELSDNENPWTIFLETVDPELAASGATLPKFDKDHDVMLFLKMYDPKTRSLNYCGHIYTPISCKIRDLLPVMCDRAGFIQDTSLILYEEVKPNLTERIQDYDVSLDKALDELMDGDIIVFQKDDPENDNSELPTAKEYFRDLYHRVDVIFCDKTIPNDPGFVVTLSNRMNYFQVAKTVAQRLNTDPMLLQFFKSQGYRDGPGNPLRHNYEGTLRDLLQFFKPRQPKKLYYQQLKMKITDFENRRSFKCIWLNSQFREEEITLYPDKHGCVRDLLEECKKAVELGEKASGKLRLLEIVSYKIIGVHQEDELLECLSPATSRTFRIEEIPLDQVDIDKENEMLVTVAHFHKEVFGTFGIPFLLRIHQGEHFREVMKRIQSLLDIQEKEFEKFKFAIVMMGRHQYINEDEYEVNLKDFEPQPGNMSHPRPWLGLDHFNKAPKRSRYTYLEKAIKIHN
Method in brief: as §1

USP8 = target: T5, USP8 (UniProt P40818)
T5 sequence (whole entry): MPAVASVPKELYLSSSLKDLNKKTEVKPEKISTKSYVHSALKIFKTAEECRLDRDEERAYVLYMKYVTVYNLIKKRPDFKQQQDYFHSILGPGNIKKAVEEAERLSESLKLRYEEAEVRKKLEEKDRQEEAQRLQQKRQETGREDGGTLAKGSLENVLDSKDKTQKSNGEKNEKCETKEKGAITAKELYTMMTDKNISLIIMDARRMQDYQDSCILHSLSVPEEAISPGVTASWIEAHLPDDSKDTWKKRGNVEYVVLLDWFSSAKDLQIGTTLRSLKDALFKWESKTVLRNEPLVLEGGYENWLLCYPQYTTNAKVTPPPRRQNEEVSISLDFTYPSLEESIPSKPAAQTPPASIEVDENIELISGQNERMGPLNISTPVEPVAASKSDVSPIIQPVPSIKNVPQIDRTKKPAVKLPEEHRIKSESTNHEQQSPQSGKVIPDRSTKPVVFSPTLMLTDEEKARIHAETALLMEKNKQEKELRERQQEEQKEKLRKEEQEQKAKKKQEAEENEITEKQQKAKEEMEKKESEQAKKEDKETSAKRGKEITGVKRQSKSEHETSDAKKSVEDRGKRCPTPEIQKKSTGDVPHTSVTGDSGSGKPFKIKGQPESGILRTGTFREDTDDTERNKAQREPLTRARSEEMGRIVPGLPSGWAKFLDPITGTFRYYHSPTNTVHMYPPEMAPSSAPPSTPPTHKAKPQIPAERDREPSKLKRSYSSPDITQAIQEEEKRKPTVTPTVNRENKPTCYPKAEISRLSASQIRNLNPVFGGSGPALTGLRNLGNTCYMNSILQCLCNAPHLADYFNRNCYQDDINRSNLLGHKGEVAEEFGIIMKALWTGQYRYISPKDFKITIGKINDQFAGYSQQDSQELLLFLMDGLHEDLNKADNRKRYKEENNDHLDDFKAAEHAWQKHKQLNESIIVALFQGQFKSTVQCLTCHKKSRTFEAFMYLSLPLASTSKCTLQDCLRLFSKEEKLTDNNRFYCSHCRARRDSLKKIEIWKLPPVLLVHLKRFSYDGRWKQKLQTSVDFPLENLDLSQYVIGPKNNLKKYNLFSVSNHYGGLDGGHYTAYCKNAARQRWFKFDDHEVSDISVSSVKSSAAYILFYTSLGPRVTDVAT
Method in brief: as §1

Measured: log2 ratio of Biotin-Ahx-Ub-VS probe labelling

CN(C(=O)CCl)c1nc2ccccc2s1
inactive: USP42 0.236 | USP46 -0.305 | USP47 -0.107 | USP48 -0.574 | USP5 -0.191 | USP54 -0.996 | USP7 -0.566 | USP8 -0.0186
